IMPase inh – qHTS Assay for Identifying the Cell-Membrane Permeable IMPase Inhibitors | CHO-M1 cells, IP1 accumulation, HTRF TR-FRET ratio | inhibition (IP1 accumulation), % at 46.1 µM | 120,000 tested, under 10 active; active = well fitted curve in the direction sought with a large enough effect in the signal ratio, not every such curve was filed as active; inconclusive = small, poorly fitted or top-dose-only effect, or a change in a side signal; inactive = no such curve, though single readings can be large or run the other way; the % refers to the signal ratio;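 also: cells stimulated with carbachol in lithium chloride buffer; higher means more IMPase inhibition seen as more IP1 and lower FRET ratio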
Target sequence (P97697 whole entry, looked up): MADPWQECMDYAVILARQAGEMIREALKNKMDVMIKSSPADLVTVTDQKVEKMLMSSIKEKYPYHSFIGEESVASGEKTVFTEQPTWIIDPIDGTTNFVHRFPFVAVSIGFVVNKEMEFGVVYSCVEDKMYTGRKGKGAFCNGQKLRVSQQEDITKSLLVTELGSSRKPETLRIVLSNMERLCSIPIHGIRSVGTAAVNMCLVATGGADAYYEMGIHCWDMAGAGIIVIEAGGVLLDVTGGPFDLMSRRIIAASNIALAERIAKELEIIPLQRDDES
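Elevated IP1 in lysates lowers TR-FRET signal (665/620 ratio and 620 channel reported). Cells were CHO-M1, given carbachol (50 uM as added) plus 50mM LiCl, pH 7.4, 30 min, 37C; compounds titrated up to 46 uM; AC50 by Hill equation.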
HPGD inh – qHTS Assay for Inhibitors of HPGD (15-Hydroxyprostaglandin Dehydrogenase). 15-hydroxyprostaglandin dehydrogenase [NAD(+)] (Homo sapiens), P15428. purified HPGD, NADH fluorescence kinetic, PGE2 substrate. Potency, µM, actives largely listed as inhibitors. 150,000 compounds, 4.3% hits. AID 894, 2007
Target sequence (P15428 whole entry, looked up): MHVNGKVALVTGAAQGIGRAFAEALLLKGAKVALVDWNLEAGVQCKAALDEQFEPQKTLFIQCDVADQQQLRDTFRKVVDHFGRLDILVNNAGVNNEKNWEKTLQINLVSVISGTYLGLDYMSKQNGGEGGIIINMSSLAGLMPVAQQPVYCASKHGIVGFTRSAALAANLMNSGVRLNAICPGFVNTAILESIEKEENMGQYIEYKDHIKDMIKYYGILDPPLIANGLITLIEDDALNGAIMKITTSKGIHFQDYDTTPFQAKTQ
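NADH formation kinetics: reaction with 30 uM PGE2 and 1 mM NAD+ (final), 20 nM enzyme, Tris-HCl pH 8 with Tween 20, after 15 min compound preincubation at room temperature. Fluorescence change, last versus first of five reads.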
ALDH1A1 block – qHTS Assay for Inhibitors of Aldehyde Dehydrogenase 1 (ALDH1A1); Aldehyde dehydrogenase 1A1 (Homo sapiens), P00352; Purified ALDH1A1, NADH fluorescence, propionaldehyde substrate; Potency, µM (doses to about 75.3 µM), usual class: inhibitors; 220,000 compounds, 7.3% hits; AID 1030, 2008
A number is an active result; n = inactive; u = inconclusive; x = not tested or not shown; [ ] = dose if it differs, or a comment. Hits are enriched below; roughly 9% of the tested compounds scored in any of these assays. Unless noted, calls follow the shape of the dose curve; as a rule, active = well fitted inhibition curve with a large enough effect (not every such curve was filed as active); inconclusive = small, poorly fitted or top-dose-only effect, or another doubt; inactive = no such curve, though single readings can be large or run the other way.

SMILES	IMPase inh	HPGD inh	ALDH1A1 block
N#CCCn1cc(/C=C/C(=O)O)c(-c2ccc(F)cc2)n1	x	x	n
CC(C)CNC(=O)c1cccc(C(=O)NCC(C)C)c1	n	n	n
O=C(O)c1cc(=O)c2c(Cl)cc(Cl)cc2[nH]1	u	28µM	n
COc1ccc(CCNC(=O)CCCn2c(SCC#N)nc3ccccc3c2=O)cc1OC	n	n	n
Cc1nc2cnc(Oc3ccccc3)nc2n(-c2ccccc2)c1=O	x	n	22µM
COc1ccccc1N1CCN(/N=C/c2cc(OC)c(O)c(OC)c2)CC1	x	u	15.8µM
Cc1cc(C)cc(NC(=O)C2CCCN(c3nc(C)cc(C)n3)C2)c1 (stereo not given)	n	n	n
Cc1cc(C)c2c(c1)[C@@H]1C=CC[C@@H]1[C@H](c1ccc(S(=O)(=O)N3CCOCC3)cc1)N2	x	25µM	25µM
COc1ccc(/C=C/C(=O)Nc2cc(S(=O)(=O)N3CCOCC3)ccc2N2CCCC2)cc1OC	x	x	n
COc1cc(OC)cc(C(=O)N[C@H](C(=O)OCC(=O)c2ccc3c(c2)NC(=O)CO3)C(C)C)c1	n	n	22.4µM
Cn1c(C(C(=O)NCC2CCCO2)N(CCc2ccccc2)C(=O)Cn2nnc3ccccc32)nc2ccccc21 (stereo not given)	x	n	n
O=C(c1cc2c(cc1Br)OCCCO2)N1CCCCC1	x	2.24µM	n
CC(C)CCc1c(O)nc(SCC(C)C)[nH]c1=O	x	x	n
O=C(CCNS(=O)(=O)c1ccccc1F)NCc1ccc2c(c1)OCO2	n	n	n
COc1ccc(Cc2nnc(SCC(=O)N3CCCC3)o2)cc1	x	x	n
N#C/C(=C/c1cn(CC(=O)O)c2ccccc12)C(=O)NCc1ccccc1	x	x	n
O=C(c1cc2ccccc2oc1=O)N(Cc1cccc(Cl)c1)C1CCS(=O)(=O)C1 (stereo not given)	n	x	x
CCCCCCCCCCCCCCC(C(=O)OC)C(O)(CC(=O)OC)C(=O)OC (stereo not given)	x	n	n
CCc1nnc(NC(=O)C2(C)COC(c3ccc(OC)cc3)OC2)s1 (stereo not given)	x	x	n
O=C(c1ccccc1)c1ccc(N2CCCC2)cc1	n	14µM	u
O=C1C(=O)N(CC(=O)N2CCCC2)c2ccccc21	x	x	3.55µM
CCCCOc1[nH]c2nc(-c3ccco3)n(Cc3ccco3)c(=N)c2c1C#N	n	n	u
Cc1ccc(/C=C2/SC(=S)N(CCC(=O)N3CCN(c4ccccc4)CC3)C2=O)cc1	n	n	u
COc1ccc(-c2csc(N3CCN(C(=O)c4ccccc4)CC3)n2)cc1	n	n	u
Cc1oc(C)c2c(=O)ccc3c(c12)OC(N)=C(C#N)C3c1ccccc1 (stereo not given)	n[1.84 µM]	n	u
SMILES	IMPase inh	HPGD inh	ALDH1A1 block
N#Cc1c(C(F)(F)F)cc(-c2cccs2)nc1SCC(=O)Nc1ccc(Cl)cc1	n	x	x
C=CC(C1=CC(=O)C(OC)=CC1=O)c1ccccc1 (stereo not given)	x	u	22µM
CCC1CCCCN1C(=O)c1cc(-c2ccc(Cl)c(Cl)c2)on1 (stereo not given)	n	4.5µM	n
COC(=O)c1c(NC(=O)/C(C#N)=C/c2ccc(OC)cc2)sc2c1CCC2	n	x	x
O=C(O)COc1c(Cl)cc(/C=C2\NC(=O)NC2=O)cc1Br	x	x	18µM
C=CCc1cc(C=O)cc(OC)c1OCc1ccc(C(=O)O)cc1	x	x	10µM
CN1CC2([N+](=O)[O-])CC=C(Oc3ccccc3)C([N+](=O)[O-])(C1)C2 (stereo not given)	n	n	2.82µM
COc1ccc(N(C(=O)Cn2nnc3ccccc32)C(C(=O)NCc2ccco2)c2ccc(C)o2)cc1 (stereo not given)	n	n	u
CN(C1=NS(=O)(=O)c2ccccc21)c1ccc(OC(=O)c2ccncc2)cc1	x	x	n
O=[N+]([O-])c1ccc(N2CCC(=NOCc3ccc(Cl)cc3)CC2)cc1	n	n	13µM
CCc1ccc(/C=C2/C(=O)N(c3ccccc3)C(=S)N2CC(=O)OC)s1	n	n	8.91µM
O=C(Cn1c(=O)n(CCCC(=O)NC2CCCC2)c(=O)c2ccccc21)NCCC1=CCCCC1	n	u	n
O=C(NC1CCCc2ccccc21)C1CCN(S(=O)(=O)c2cccc3nonc23)CC1 (stereo not given)	n	n	32µM
Cc1cc(=O)oc2cc(O)c(N=Nc3ccccc3)cc12	x	x	n
Cc1ccc(C)c2c1[nH]c1ccccc12	n	n	n
CCOC1=NC(C(=O)O)c2ccccc2/C(=C(/C)Cl)N1 (stereo not given)	n	n	4µM
CCC(Oc1ccccc1)C(=O)Nc1cc(C)on1 (stereo not given)	n	n	n
COc1ccc(/C=C/C(=O)Nc2ccc(Cl)cc2Cl)cc1	n	x	x
COc1ccc(NC(=S)N(CCCN2CCC(C)CC2)Cc2cccs2)cc1	x	x	20µM
CN(c1ccc(F)cc1)S(=O)(=O)c1ccc(Cl)c(C(=O)Nc2ccc3c(c2)CCC3)c1	n	n	n
CN1CCN(C(=O)C2=C[C@H](c3csc4ccccc34)C[C@H](OCCCCO)O2)CC1	x	x	n
CCOC(=O)C1=C(C)NC(=S)N(C(C)=O)C1c1ccc(Cl)cc1 (stereo not given)	x	n	8.91µM
CCN(CC)C(=O)C1CCCN(Cc2ccccc2F)C1 (stereo not given)	n	n	n
COc1ccc(Cn2nnnc2C(c2ccncc2)N2CCOCC2)cc1 (stereo not given)	n	n	28.2µM
O=C(NC1CCCCC1)C(c1ccccc1)N(C(=O)Cc1ccsc1)c1ccccc1 (stereo not given)	n[1.84 µM]	n	n
SMILES	IMPase inh	HPGD inh	ALDH1A1 block
CCOC(=O)c1c(C)[nH]c(C(=O)CSc2nc(C)cc(C)n2)c1C	x	n	16µM
Cc1ccc(-c2cc(C(=O)Nc3c(C)n(C)n(-c4ccccc4)c3=O)[nH]n2)c(O)c1	n	n	n
CC(C)(C)c1ccc(C(=O)NC(=S)Nc2sc3c(c2C#N)CCC3)cc1	n	u	n
COc1ccccc1-n1nnnc1SCc1ccccc1	n	n	u
CCCCCCC(C)NC(=S)Nc1cc(S(=O)(=O)N(C)C)ccc1C (stereo not given)	x	n	u
CC1(C)CC(=O)C(Sc2nnc(-c3ccc(O)cc3)n2CC2CCCO2)C(=O)C1 (stereo not given)	n	n	18.9µM
C[C@H](N)c1nnc(SCC(=O)c2ccc(Cl)cc2)o1	n	n	20µM
Cc1cccc(N2CCN(Cc3cc(=O)n4ccsc4n3)CC2)c1C	n	n	n
COc1ccc(N2CCN(c3nc4c(c(=O)n(C)c(=O)n4C)n3CCCc3ccccc3)CC2)cc1	n	n	n
CN1CCN(Cc2nc3ccccc3c(=O)n2CC#N)CC1	x	x	n
